Source: PubChem BioAssay
ERp5 block: inhibitors of human ERp5; Q15084; ERp5 insulin aggregation, absorbance 650 nm, 90 min; inhibition, % at 9.99 µM; actives 0.05% (n = 350,000);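 active means mean replicate inhibition above about 25%, with every replicate also reaching it, limit read from the data, passing the limit was not always enough; inconclusive means only one of those two criteria met; inactive means neither criterion met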
Target sequence (Q15084 whole entry, looked up): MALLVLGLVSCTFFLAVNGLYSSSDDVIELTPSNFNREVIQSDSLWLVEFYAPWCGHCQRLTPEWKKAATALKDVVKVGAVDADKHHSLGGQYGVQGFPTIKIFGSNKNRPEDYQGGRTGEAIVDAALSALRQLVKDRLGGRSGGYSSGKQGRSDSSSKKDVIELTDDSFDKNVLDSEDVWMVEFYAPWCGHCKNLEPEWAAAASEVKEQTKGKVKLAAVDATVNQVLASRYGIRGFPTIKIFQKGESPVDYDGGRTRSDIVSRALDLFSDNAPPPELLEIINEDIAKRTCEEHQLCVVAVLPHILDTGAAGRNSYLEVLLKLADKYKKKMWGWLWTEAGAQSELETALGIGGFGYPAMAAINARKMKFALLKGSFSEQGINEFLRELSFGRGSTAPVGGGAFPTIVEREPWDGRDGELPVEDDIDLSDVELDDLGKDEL
ARNT TACC3 PPI: disrupts binding between human ARNT and TACC3; Q9Y6A5; AlphaScreen His-ARNT PAS-B/GST-TACC3 binding, luminescence; TACC3 fragment carries E629A point mutation; inhibition, % at 9.99 µM; actives 0.66% (n = 390,000);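 active means mean inhibition of replicates at least 50% and at least half of replicates each reaching 50%; inconclusive means half or more replicates reach 50% but mean below 50%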
ALR inh: inhibitors of human sulfhydryl oxidase ALR; P55789; inhibition, % (concentration not given with the values); purified ALR, DTT oxidation, H2O2 HRP-luminol luminescence; actives 3.8% (n = 290,000);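 active means mean replicate inhibition above about 79%, with every replicate also reaching it, limit read from the data; inconclusive means only one of the two criteria met; inactive means mean below limit and not every replicate reaching it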
Target sequence (P55789 whole entry, looked up): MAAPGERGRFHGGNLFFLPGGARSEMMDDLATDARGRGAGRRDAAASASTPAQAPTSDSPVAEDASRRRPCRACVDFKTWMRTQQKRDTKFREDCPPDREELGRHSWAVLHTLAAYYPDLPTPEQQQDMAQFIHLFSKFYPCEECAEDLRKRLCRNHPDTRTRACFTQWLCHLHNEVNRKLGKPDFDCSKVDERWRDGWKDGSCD
NRP1-CendR mod: modulators of CendR peptide binding to human neuropilin-1; O14786; FAM-RPARPAR peptide binding to NRP-1, fluorescence polarization; inhibition, % at 25 µM; actives 0.85% (n = 360,000); AID 602438;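 active means inhibition or corrected inhibition above about 18%, plus a signal ratio from 0.5 to 1.5, limit read from the data, passing the limit was not always enough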
PDI turbidity: inhibitors of human protein disulfide isomerase. P07237. PDI insulin aggregation turbidity, A650, 90 min. inhibition, % at 10 µM. actives 0.052% (n = 350,000);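 active means mean inhibition across replicates of 30% or more, whatever share of single replicates reach that level; inconclusive means mean inhibition below 30% while every single replicate reaches 30%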
PglD inh: PglD (C. jejuni) enzyme inhibition; inhibition, % at 12.5 µM; AID 602405; actives 0.098% (n = 360,000); purified PglD enzyme, DTNB colorimetric CoA detection; in the data active means inhibition above about 16%, passing the limit was not always enough; inconclusive means no clear call, values can overlap the other calls
Hits are given with their value; 0 = inactive; ? = inconclusive; - = no result given. This is one part of a sample in which hits are shown more often than they occur.

SMILES	ERp5 block	ARNT TACC3 PPI	ALR inh	NRP1-CendR mod	PDI turbidity	PglD inh
CNC(=O)c1c(NC(=O)c2ccc(N3C(=O)CCC3=O)cc2)sc2c1CCCC2	0	0	96.8	0	-	0
COc1ccc(N2CCN(C(=O)CCNS(=O)(=O)c3ccccc3)CC2)cc1	0	0	98.4	0	0	-
COCCN1C=C2C(=O)C(C)(OC(=O)C3CCCC3)C(=O)C(c3ccccc3)=C2C=C1CCCC(=O)OC (stereo unspecified)	0	0	0	26	0	0
CC(C)Cn1c(SCc2nnc(-c3cccs3)o2)nc(O)cc1=O	-	0	98	0	0	0
Cc1ccc(Nc2nc(C)c(CCC(C)C)c(=O)[nH]2)cc1	-	0	0	0	0	0
CC1(C)Cc2c(sc3ncnc(NN)c23)CO1	0	47.0	0	0	0	0
Cn1cnc(CCNC(=O)C[C@H]2CC[C@@H]3[C@H](COC[C@H](O)CN3C(=O)Nc3ccc(C(F)(F)F)cc3)O2)c1	-	0	-	-	-	0
O=c1oc(-c2ccccc2Cl)nc2ccsc12	-	-	0	0	0	0
COc1ccc(C#Cc2cccc(-c3nc(C(=O)N4CCN(C)CC4)cc4c3[C@@H](CCO)N(S(=O)C(C)(C)C)C4)c2)cc1OC (stereo partly specified)	0	-	-	-	-	-
CC(=O)[C@]12O[C@@]3(COC[C@H](c4ccccc4)N3C1=O)[C@H]1C(=O)N(c3ccccc3)C(=O)[C@H]12	0	-	-	-	-	-
C[C@@H]1CN([C@@H](C)CO)S(=O)(=O)c2ccc(-c3cncnc3)cc2O[C@H]1CN(C)C(=O)C1CCC1	0	0	-	-	-	0
COc1ccc(CNC(=O)C[C@@H]2C=C[C@@H](NS(=O)(=O)c3cccc(OC)c3)[C@H](CO)O2)cc1	0	0	-	-	-	0
N#Cc1cccc(-c2ccc3c(c2)[C@H]2[C@H](CCN2S(=O)(=O)c2ccccc2F)[C@@H](CO)N3)c1	0	0	-	-	-	0
COc1ccc(C(=O)N2CCC(C(=O)NCc3ccccn3)CC2)cc1	-	0	0	34.8	0	0
COC(=O)Cc1ccc(NC(=S)NNC(=O)c2ccccc2Br)cc1	0	0	0	0	0	0
CCCCC(=O)NNC(=S)NC(=O)c1ccc(C)cc1	0	0	98.5	0	0	-
Cc1cccc(N2CCC(N=CN(C)C)=N2)c1	0	-	99	0	0	0
COc1cc(NC(C)CCCN)c2ncccc2c1Oc1ccccc1 (stereo unspecified)	-	0	-	0	0	-
CC(C)c1ccc2oc(-c3cc(N)ccc3O)nc2c1	-	0	93.0	0	0	0
O=C(COc1ccc(Cl)cc1Cl)NCc1ccco1	-	0	0	0	0	0
O=C1c2cccc3cccc(c23)C(=O)C1(O)O	0	0	99.1	53.9	0	0
OCc1ccccc1O[C@@H]1O[C@H](CO)[C@@H](O)[C@H](O)[C@H]1O	0	0	0	0	-	0
Cc1ccccc1-c1nc(CS(=O)CC(=O)NCc2ccccn2)c(C)o1 (stereo unspecified)	0	0	98	0	0	0
CCN(CC)c1ccc(C2CC(=O)Nc3cc(OC)c(OC)cc32)cc1 (stereo unspecified)	-	0	98	0	0	0
S=c1nccc(-c2cccs2)[nH]1	0	0	99	0	0	0
SMILES	ERp5 block	ARNT TACC3 PPI	ALR inh	NRP1-CendR mod	PDI turbidity	PglD inh
O=C(NCC[C@@H]1CC[C@@H](NC(=O)c2cnccn2)[C@H](CO)O1)c1ccc2c(c1)OCO2	0	0	-	-	-	0
Cc1ccc(-c2nnc(SCC(=O)N3CCCC3)o2)cc1C	-	0	99	0	0	0
Cc1ccc(S(=O)(=O)N(C)C[C@@H]2Oc3ncc(-c4ccncc4)cc3C(=O)N([C@H](C)CO)C[C@H]2C)cc1	0	-	-	-	-	-
CCOC(=O)N1CCN(c2c(NCCCN(CC)c3cccc(C)c3)c(=O)c2=O)CC1	-	0	99	0	0	0
C[C@H](CO)N1C[C@H](C)[C@H](CN(C)Cc2ccc(F)cc2)Oc2cc(C#CC3CC3)ccc2S1(=O)=O	0	0	-	-	-	0
Cc1ccc(S(=O)(=O)NCCCn2ccnc2)cc1	0	0	0	0	0	-
O=C(NC1Cc2ccccc2C1)[C@@H]1[C@@H](CO)[C@@H]2Cn3c(cccc3=O)[C@H]1N2Cc1ccccc1F	-	-	-	-	-	0
Cc1noc(C)c1NC(=O)N(C)C[C@H]1Oc2ccc(NS(=O)(=O)c3c(C)noc3C)cc2CC(=O)N([C@@H](C)CO)C[C@@H]1C	0	0	-	-	-	0
CCCn1nnnc1SCC(=O)N1C(C)CCCC1C (stereo unspecified)	0	0	0	22	0	0
COCc1cc(Sc2ccc(Cl)cc2)nc(-c2ccccc2)n1	-	0	0	0	0	0
O=C(CSc1nc(O)cc(=O)n1-c1ccccc1)Nc1ccc2c3c(cccc13)CC2	0	-	99	0	0	0
CCCN1Cc2cccc(C(N)=O)c2C1=O	-	0	0	49	0	0
CO[C@@H]1CN(C)C(=O)c2cc(NC(=O)c3ccc(F)cc3)ccc2OC[C@H](C)N(C(=O)c2ccc(F)cc2)C[C@@H]1C	0	0	-	-	-	0
OCc1ccccc1OCCCOc1cccc2cccnc12	0	0	0	33	0	0
O=C(NCCc1c[nH]c2ccccc12)C(=O)NCC(c1cccnc1)N1CCN(c2ccccc2)CC1 (stereo unspecified)	0	0	0	0	-	0
COc1cccc(NC(=O)CSc2ccc3nnc(CCNC(=O)c4ccccc4)n3n2)c1	0	0	0	19.8	0	0
O=C(Nc1ccc(NC(=O)c2cccs2)cc1)c1ccc(Br)o1	-	0	0	0	0	0
COC(=O)CSc1[nH]c2ccccc2c1[N+](=O)[O-]	0	0	99.7	0	0	-
CSc1ncccc1C(=O)OCC(=O)Nc1ccc(C)c(S(=O)(=O)N2CCOCC2)c1	0	0	0	20.3	0	0
CC1(c2ccccc2)NC(=O)N(CC(=O)Nc2ccccc2N2CCCC2)C1=O (stereo unspecified)	0	0	-	0	0	-
COc1ccccc1N1CCN(C(=O)c2cc(-c3ccccc3)on2)CC1	0	0	-	0	0	0
CCC(=O)NC[C@@H]1[C@H](c2ccccc2)[C@H](CO)N1C(=O)C1CCC1	0	0	-	-	-	0
Cc1ccccc1N1CCN(C2CCCN(C(=O)c3cnsn3)C2)CC1 (stereo unspecified)	0	0	86	0	0	0
O=S(=O)(NCC(c1cccnc1)N1CCN(c2ccccc2)CC1)c1cccs1 (stereo unspecified)	-	0	98.0	0	0	-
CC(C)C(C)NC(=O)CSc1nc2scc(-c3ccco3)c2c(=O)n1-c1ccccc1 (stereo unspecified)	-	0	96	0	0	-
